# Reference: PubChem BioAssay AID686979 (National Center for Advancing Translational Sciences (NCATS), 2013)
# The whole screen tested about 420,000 compounds, of which about 50,000 (12%) were called active. About 26% were inconclusive and are not listed. This is one part of a sample in which actives are shown more often than they occur. Values without a mark were called inactive. The call rests on the fitted dose curve; in most records, active means well fitted inhibition curve with a large enough effect; inconclusive means small, poorly fitted or top-dose-only effect; inactive means flat fitted curve, though single readings scatter.
# Experiment: qHTS for Inhibitors of human tyrosyl-DNA phosphodiesterase 1 (TDP1): qHTS in cells in presence of CPT; further: nearly all actives have a fitted effect of over 55% in size
# Conditions: chicken DT40 Tdp1-/-;hTDP1 cells + 20 nM CPT, ATP luminescence, 48 h; series mostly up to 46.2 µM; activity change, negative = growth inhibition: at the top concentration
# Summary of the method: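 Chicken DT40 Tdp1-/- cells stably complemented with human TDP1 were seeded at 400 cells/well in medium containing 20 nM camptothecin, exposed to pin-transferred compounds, and grown at 37 °C for at least 48 hr. Viability was read as ATP luminescence.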
# On the % scale 0 is the no-effect control and ±100 the full control effect; potency means the concentration at half of the fitted maximal effect.
Structure (SMILES),"activity change, negative = growth inhibition",Potency
FC(F)(F)c1nc(-c2ccccc2)ncc1-c1nnnn1-c1ccccc1,,20.6 µM (active)
C#CCNC(=O)C[C@@H]1C[C@@]2(C(=O)OCC)CCCC=C2N(Cc2ccco2)C1=O,-5.49%,
Cc1cccc(NC(=O)/C(=C\c2ccco2)NC(=O)c2ccccc2)c1,-2.66%,
CC(C)OCCCNc1nc2c(c(=O)n(Cc3ccccc3F)c(=O)n2C)n1C,-9%,
Cc1cc(/C=N/n2cnnc2)c(C)n1-c1cccc(C(=O)O)c1,-0.903%,
CCOC(=O)N1CCN(Cc2nnc(-c3ccccc3Cl)o2)CC1,-24.8%,
O=S1(=O)CC(N2CCN(c3ccccn3)CC2)CN1Cc1ccc(F)cc1 (configuration not stated),-24.6%,
CC(C)OC(=O)c1ccc(COc2ccc3ccc(=O)oc3c2)o1,2.4%,
COc1ccccc1NC(=O)CSc1nnc(Cn2nnc(-c3ccccc3)n2)n1-c1ccccc1,,18.4 µM (active)
O=C(c1ccccc1)c1cc(-c2ccccn2)c(N2CCOCC2)s1,-16.3%,
CC(=O)N1CCN(CC(c2ccccc2)c2ccccc2)CC1,-27.6%,
Cc1ccc(Cc2cnc(N)s2)o1,-11.8%,
O=c1cc(O)c(-c2cccc(C(F)(F)F)c2)c(Cl)[nH]1,-0.16%,
CS(=O)(=O)c1ccc2nc(NC(=O)C3C4C=CC(C4)C3C(=O)O)sc2c1 (configuration not stated),-6.9%,
CCCNC(=O)c1ccc(N2CCC3(CC2)CC(c2cccc(Br)c2)=NO3)c(NC(=O)c2ccco2)c1,,5.17 µM (active)
C=CCC[C@H](Cc1ccc(F)cc1)C(=O)OC[C@H](C)NC(=O)[C@H](CC=C)CC(=O)N(CCO)Cc1ccccc1,,14.6 µM (active)
O=c1c(-c2ccccc2Cl)c[nH]n1-c1ccccc1,-13.2%,
CC(NC(=O)c1cc(Sc2ccc(F)cc2F)nc2ccccc12)c1ccccc1 (configuration not stated),,13 µM (active)
c1ccc(-c2cn3c(n2)CCc2ccc4cccnc4c2-3)cc1,,13 µM (active)
Cc1ccc(Cc2c(-c3ccco3)nc3ccc(Cl)cn23)cc1,,8.2 µM (active)
CCOc1ccccc1NC(=O)C1=C(C)Nc2ncnn2C1c1ccc(NC(C)=O)cc1 (configuration not stated),-5.57%,
O=C(COC(=O)c1cc(-c2cccs2)nn1-c1ccccc1)Nc1cc([N+](=O)[O-])ccc1Cl,8.85%,

Structure (SMILES),"activity change, negative = growth inhibition",Potency
Cc1ccc(OCCOc2cccc(/C=N/NC(N)=O)c2)cc1,16.1%,
O=c1oc2ccccc2c(CNc2ccccc2)c1[N+](=O)[O-],3.02%,
COc1ccc(-c2csc(NC(=O)CCCc3cccs3)n2)cc1,-23.6%,
CCCOc1ccc(C(=O)C(CCC(CNCC)C(=O)c2ccc(OCCC)cc2)CNCC)cc1 (configuration not stated),,0.651 µM (active)
CC(CNc1ccc([N+](=O)[O-])c2cccnc12)Nc1c([N+](=O)[O-])cc(C(F)(F)F)cc1[N+](=O)[O-] (configuration not stated),-5.74%,
Cc1ccccc1OCC(=O)Nc1c(C(=O)Nc2ccccc2F)oc2ccccc12,-21.4%,
O=C(CCc1nnc(Cc2ccc3c(c2)OCO3)o1)NCCc1ccccc1Cl,,11.6 µM (active)
CCCCN1C(=O)C(CC(=O)NCc2cccs2)CC(C(=O)N2CCOCC2)=C1C (configuration not stated),5.59%,
CCN(CC)c1ccc(/C=N/NC(=O)CNC(=O)c2cccs2)cc1,2.32%,
CN(Cc1ccco1)S(=O)(=O)c1nnc(NC(=O)c2ccccc2)s1,-19.4%,
O=C(Nc1cccc(Br)c1)C1CC(=O)N(C2CCCC2)C1 (configuration not stated),0.73%,
COC(=O)Cc1csc(/N=C/c2c(O)n(-c3cccc(C(F)(F)F)c3)c(=O)c3ccccc23)n1,,6.51 µM (active)
NS(=O)(=O)c1ccc(N2C(=O)C3C4CC(C(Br)C4Br)C3C2=O)cc1 (configuration not stated),-4.7%,
COc1ccccc1C1CN(Cc2ccccc2O)Cc2ccccc2O1 (configuration not stated),-2.83% [at 9.04 µM],
O=C(NCCCn1ccnc1)c1cc2c(s1)CCCC2,-6.43%,
O=C(Nc1cccc(Cl)c1)Nc1ccccc1NS(=O)(=O)c1cccs1,-15.7%,
CC(C)c1ccc(Cc2nnc(NCCCO)[nH]c2=O)cc1,0.449%,
Cc1ccc(-c2cn3c(n2)sc2cc(C(=O)NCCCc4ccccc4)ccc23)cc1,,14.6 µM (active)
CC(=O)NCCC(=O)Nc1nc(-c2ccc3c(c2)OCCO3)cs1,1.03%,
CC[C@@]12C(=O)N(c3ccccc3)C(=O)N1[C@H](c1ccc(Br)cc1)[C@@H]1C(=O)N(C(C)(C)C)C(=O)[C@@H]12,,16.4 µM (active)
CCOC(=O)C1=C(C)N(C[C@@H]2CC[C@@H](Cc3ccc(-c4ccccc4)cc3)O2)C(=O)NC1c1ccc([N+](=O)[O-])cc1 (some centres not stated),,23.1 µM (active)
CCOC(=O)c1ccc(NC(=O)Cn2nnc(-c3ccc(C)cc3)n2)cc1,-29%,

Structure (SMILES),"activity change, negative = growth inhibition",Potency
O=C(Oc1cccc(C(=S)N2CCOCC2)c1)c1cccc(Cl)c1,2.82%,
O=C(CN1CCN(S(=O)(=O)c2ccc(Cl)s2)CC1)N1CCCCC1,-25.8%,
COc1ccccc1C(=O)COC(=O)CSCC(=O)Nc1cc(C)on1,-16.7%,
CC(OC(=O)CNC(=O)c1ccc(Cl)c([N+](=O)[O-])c1)C(=O)NCc1ccco1 (configuration not stated),9.09%,
Cc1ccccc1-c1nc(NC(C)C)nc2cc(-c3ccccc3)sc12,,16.4 µM (active)
COc1ccc(S(=O)(=O)N2CCN(CC(=O)NCC3(N4CCOCC4)CCCCC3)CC2)cc1,-11.5%,
CC(=O)c1cccc(NC(=O)c2ccncc2)c1,-9.21%,
O=C(OCC(=O)N1CCOCC1)c1ccc(N2CCOCC2)c([N+](=O)[O-])c1,17.7%,
Cn1c(-c2ccccc2)c[n+]2c1CCCCC2,5.76%,
COc1ccc(S(=O)(=O)NC(C)C(=O)NCc2ccncc2)cc1Cl (configuration not stated),-17.2%,
Cn1c(=O)c(=O)n(C)c2cc(S(=O)(=O)CCC(=O)N3CCCCC3)ccc21,-16.2%,
C=CCn1c(SCc2ccc(C(=O)NCCO)cc2)nc2ccccc2c1=O,-9.74%,
CCOc1ccc(NC(=O)CN(C)C(=O)CCSc2ccc(F)cc2)cc1OCC,-29.6%,
Cc1cccc(NC(=O)CSCC(=O)Nc2nnc(C3CC3)s2)c1,2.73%,
Clc1ccc(C[n+]2cc(-c3ccccc3)n3c2CCC3)cc1,,2.91 µM (active)
COc1cccc(OCC(=O)NNC(=O)c2cnccn2)c1,-1.97%,
CCN(CC)S(=O)(=O)c1ccc(NC(=O)CN(c2cccc(F)c2)S(C)(=O)=O)cc1,-21.7%,
CCOc1ccc(N(CC(=O)Nc2ccccc2F)S(=O)(=O)c2c(C)[nH]c(=O)[nH]c2=O)cc1,-10%,
COc1ccc(-n2c(CNC(=O)c3cc(C(F)(F)F)ccc3Cl)nnc2SC)cc1,21.6%,
CC(C)(C)NC(=O)NC(=O)COC(=O)C1(C)CC1(Cl)Cl (configuration not stated),-3.94%,
O=C(NCc1ccc2c(c1)OCO2)c1cc([N+](=O)[O-])ccc1N1CCOCC1,,3.26 µM (active)
COc1ccc(C(C)NC(=S)NC2CCCCC2)cc1OC (configuration not stated),-15.6%,

Structure (SMILES),"activity change, negative = growth inhibition",Potency
CC(C)Cn1cc(-c2cncc3nccn23)cn1,5.95%,
O=C(CCSCc1cccc(F)c1)NCc1ccccc1,-26.1%,
CCc1c(C)nc(SCC(=O)NC2CCCC2)[nH]c1=O,-2.07%,
CCc1ccc(CNC(=O)C2CCCN(c3nc4ccccc4o3)C2)cc1 (configuration not stated),-19.6%,
COc1cccc(N(CC(=O)NC2CCCC2)C(=O)CCCC(=O)Nc2ccccn2)c1,-0.665%,
Oc1ccc(-c2nc3ccccc3nc2-c2ccc(O)cc2O)c(O)c1,-11.8%,
CCCn1c(NCc2ccccc2F)nc2ccccc21,5.1%,
CC(=O)c1nc2ccccc2n1Cc1ccccc1,2.81%,
CCOc1ccc(/C=C/C(=O)N(CC)CC(=O)NCc2cccs2)cc1OC,-17.8%,
CS(=O)(=O)Nc1ccc(C(=O)N2CCCC2)cc1,12.6%,
O=C(c1ccccc1)c1ccc(OCC(O)CN2CCCC2)cc1 (configuration not stated),-0.0362%,
CCc1cccc(C)c1NS(=O)(=O)c1ccc(-c2cc(C)no2)s1,,0.411 µM (active)
Cc1cccc(CCNS(=O)(=O)c2ccc3c(c2)NC(=O)CO3)c1,-23.9%,
COc1ccc(NC(=O)C2=NNC(=O)CC2)cc1S(=O)(=O)N1CCCCC1,-28.9%,
Cc1cc(C)cc(N(CCC#N)C(=O)CN2C(=O)NC3(CCCC3)C2=O)c1,-11.4%,
CCn1c2c(c(=O)n3ncc(C(=O)N4CCN(c5ccccc5)CC4)c13)CN(Cc1ccc(OC)cc1)CC2,,16.4 µM (active)
CCCCN(C)c1ccc([N+](=O)[O-])cc1,-24.4%,
CCC(C)(C)NC(=O)C(c1ccc(O)cc1)N(Cc1ccco1)C(=O)CCC(=O)Nc1ccccn1 (configuration not stated),-11.3%,
CC(=O)N1C[C@@H](CO)[C@@H](N(C)C(=O)c2ccco2)C[C@H]1c1ccccc1,3.01%,
CCc1c(C)nc2cc(C)[nH]n2c1=O,-3.18%,
O=S(=O)(NCCc1csc(-c2ccccc2)n1)c1cccnc1,-19.1%,
Cc1ccc(NC(=O)Cn2cccc2C2=NC(c3ccccc3)CO2)c(C)c1 (configuration not stated),-25.7%,

Structure (SMILES),"activity change, negative = growth inhibition",Potency
CCCNC(=S)NC1CC2CCCC(C1)N2CC(C)C (configuration not stated),-8.26%,
CCOc1ccc(C2C(C(=O)Nc3ccc(Cl)cc3)=C(C)Nc3nc(C(F)(F)F)nn32)cc1 (configuration not stated),,13 µM (active)
O=C(NC1CC1)C1=C[C@H](c2coc3ccccc3c2=O)C[C@H](OCCCCO)O1,-8.12%,
CCCCN(C(=O)c1cccc(N2C(=O)c3ccccc3C2=O)c1)c1c(N)n(CCCC)c(=O)[nH]c1=O,-0.716%,
CC(C)CC(CCc1ccccc1)OS(N)(=O)=O (configuration not stated),-10.9%,
Cc1ccccc1C(=O)Nc1ccccc1Sc1ccccc1,5.44%,
c1ccc2c(CSCc3nc4ccccc4[nH]3)cccc2c1,,16.4 µM (active)
COc1ccc(N2C(=O)c3ccccc3NC2c2ccc(OC)c(CN3CCOCC3)c2)cc1 (configuration not stated),-23.3%,
O=c1cc(CO)oc(C(Nc2cccc(C(F)(F)F)c2)c2ccccn2)c1O (configuration not stated),1.12%,
COc1ccccc1C(=O)Nc1ccnn1C1CCN(C(=O)C(C)(C)C)CC1,-7.39%,
CCN1C(=NCc2ccc(OC)cc2)N[C@@H](CCc2ccccc2)[C@H](C(=O)NCc2ccc(OC)cc2)[C@H]1C,,18.4 µM (active)
CC(C)C(=O)Nc1ccc2c3c(cccc13)CC2,-12.5%,
O=C(NNC(=O)c1cccc(S(=O)(=O)Nc2ccc(Cl)cc2)c1)c1ccc(=O)[nH]c1,-6.95%,
COc1ccc(/C=N/Nc2ccccc2C(=O)O)cc1,-1.82%,
O=C(NCCN1CCOCC1)Nc1cccc(Cl)c1,7.86%,
O=C(NC1CCCC1)C(c1ccc(Cl)cc1)N(C(=O)c1csnn1)C1CC1 (configuration not stated),-9.79%,
S=C(NCCC1=CCCCC1)Nc1ccccc1,,16.4 µM (active)
Cn1c(CNC(=O)c2ccccc2F)nnc1SCc1ccc(F)cc1,-7.86%,
CCOC(=O)c1c(C)[nH]c(C(=O)OCC(=O)c2ccc(OC)cc2OC)c1C,-17.3%,
